Data reported in PubChem BioAssay AID1159580 (chemical genetic matrix, 2015).
“And” between values parts separate entries of the source, which are not always exact repeats. Identical values can stand only once. Hit rate of the full screen: of about 5,500 compounds, about 2,000 (36%) were called active. Inconclusive results (about 18%) are left out. Cut-off read from the data, not from the text of the source: active = normalized growth mostly below about 0.91 (no sharp cut-off); inconclusive = no clear call, values can overlap the other calls; inactive = mostly above about 0.92. The list shows a part of the results.

Test: chemical genetic growth profiling, strain panel (AID 1159580);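 note: tested at 20 µM; growth read once vehicle control cultures reached saturation at 30 °C; 1 = growth at the plate median or of vehicle wells; lower values mean less growth of the strain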
Conditions: S. cerevisiae deletion strains, growth OD

Measured: normalized growth

CS(=O)(=O)c1ccc(C2=C(c3ccccc3)C(=O)OC2)cc1
inactive: locus YAL013W, strain DEP1, hits give low values 0.996 | locus YAL021C, strain ccr4, hits give low values 0.955 | locus YAL026C, strain drs2, hits give low values 0.985 | locus YAL030W, strain snc1, hits give low values 0.971 | locus YBL061C, strain skt5, hits give low values 0.972 | locus YBR009C, strain hhf1, hits give low values 0.959 | locus YBR021W, strain FUR4, hits give low values 0.986 | locus YBR023C, strain chs3, hits give low values 0.979 | locus YBR171W, strain sec66, hits give low values 0.983 | locus YBR229C, strain ROT2, hits give low values 1 | locus YBR231C, strain swc5, hits give low values 1 | locus YBR279W, strain paf1, hits give low values 0.987 | locus YCL011C, strain gbp2, hits give low values 0.975 | locus YCL016C, strain dcc1, hits give low values 0.98 | locus YCL029C, strain bik1, hits give low values 0.994 | locus YCL061C, strain MRC1, hits give low values 0.986 | locus YCL069W, strain vba3, hits give low values 0.976 | locus YCR088W, strain abp1, hits give low values 0.985 | locus YDL005C, strain med2, hits give low values 0.983 | locus YDL035C, strain GPR1, hits give low values 0.973 | locus YDL040C, strain nat1, hits give low values 0.984 | locus YDL074C, strain BRE1, hits give low values 0.929 | locus YDL101C, strain DUN1, hits give low values 0.99 | locus YDL134C, strain PPH21, hits give low values 1.01 | locus YDL185W, strain tfp1, hits give low values 0.963 | locus YDL192W, strain arf1, hits give low values 0.98 | locus YDR001C, strain nth1, hits give low values 0.985 | locus YDR069C, strain doa4, hits give low values 0.967 | locus YDR101C, strain arx1, hits give low values 0.995 | locus YDR137W, strain rgp1, hits give low values 1.02 | locus YDR150W, strain NUM1, hits give low values 0.991 | locus YDR159W, strain sac3, hits give low values 0.968 | locus YDR162C, strain NBP2, hits give low values 0.979 | locus YDR195W, strain ref2 0.963 | locus YDR297W, strain sur2, hits give low values 0.983 | locus YDR318W, strain mcm21, hits give low values 0.983 | locus YDR334W, strain swr1, hits give low values 0.968 | locus YDR335W, strain msn5, hits give low values 0.982 | locus YDR388W, hits give low values 0.991 | locus YDR392W, strain spt3, hits give low values 0.954 | locus YDR502C, strain sam2, hits give low values 0.983 | locus YEL003W, strain gim4, hits give low values 0.977 | locus YEL037C, strain rad23, hits give low values 0.992 | locus YEL061C, strain CIN8 (second series), hits give low values 0.97 | locus YEL061C, strain CIN8, hits give low values 0.984 | locus YER015W, strain faa2, hits give low values 0.98 | locus YER016W, strain bim1, hits give low values 0.985 | locus YER110C, hits give low values 0.988 | locus YER111C, strain swi4, hits give low values 0.978 | locus YER155C, strain BEM2 (second series), hits give low values 0.98 | locus YER155C, strain BEM2, hits give low values 1.04 | locus YER167W, strain BCK2, hits give low values 0.989 | locus YFR010W, strain ubp6, hits give low values 0.961 | locus YGL078C, strain dbp3, hits give low values 0.996 | locus YGL086W, strain mad1, hits give low values 0.983 | locus YGL167C, strain pmr1, hits give low values 0.971 | locus YGL173C, strain kem1, hits give low values 0.989 | locus YGL227W, strain vid30, hits give low values 0.969 | locus YGL240W, strain doc1, hits give low values 0.975 | locus YGL248W, strain PDE1, hits give low values 1 | locus YGL253W, strain hxk2, hits give low values 0.987 | locus YGR078C, strain PAC10, hits give low values 0.957 | locus YGR135W, strain pre9, hits give low values 0.979 | locus YGR229C, strain SMI1, hits give low values 0.971 | locus YGR252W, strain gcn5, hits give low values 0.967 | locus YHR013C, strain ard1, hits give low values 0.971 | locus YHR027C, strain rpn1, hits give low values 0.963 | locus YHR030C, strain SLT2, hits give low values 0.994 and 1.03 | locus YHR079C, strain IRE1 (second series), hits give low values 0.992 | locus YHR079C, strain IRE1, hits give low values 1.03 | locus YHR094C, strain hxt1, hits give low values 0.984 | locus YHR129C, strain ARP1, hits give low values 1 | locus YHR142W, strain chs7, hits give low values 0.984 | locus YHR200W, strain rpn10, hits give low values 0.969 | locus YIL066C, strain RNR3, hits give low values 1.01 | locus YIL073C, strain SPO22, hits give low values 0.936 | locus YIL125W, strain kgd1, hits give low values 0.999 | locus YIR030C, strain dcg1, hits give low values 0.987 | locus YJL092W, strain hpr5, hits give low values 0.984 | locus YJL095W, strain BCK1 (second series), hits give low values 0.977 | locus YJL095W, strain BCK1, hits give low values 0.951 and 1.01 | locus YJL115W, strain asf1, hits give low values 0.962 | locus YJL129C, strain trk1, hits give low values 0.978 | locus YJL134W, strain LCB3, hits give low values 0.998 | locus YJL154C, strain vps35, hits give low values 0.991 | locus YJL164C, strain tpk1, hits give low values 0.965 | locus YJL166W, strain qcr8, hits give low values 0.986 | locus YJL168C, strain set2, hits give low values 0.993 | locus YJL187C, strain SWE1 (second series), hits give low values 0.989 | locus YJL187C, strain SWE1, hits give low values 0.981 | locus YJR043C, strain POL32, hits give low values 0.955
